Values joined by “and” are separate entries in the source; they are usually repeats but may differ in a detail not shown here. Identical values can stand only once. Results filed as inconclusive are left out. A structure can be active in one record and inactive in another. Active and inactive are the calls of the source. The calls were made as follows, unless noted: active = hit-call score of the fitted dose curve at least 0.9, where 1 is the maximum; inactive = score below 0.9.
Legend:
[1] = read-out: Macrophage colony-stimulating factor (MCSF), CSF1 (gene 1435); test: BSK_LPS_MCSF: BioMAP Diversity Plus: LPS Assay for Macrophage colony-stimulating factor (MCSF) Biomarker Activity (AID 2283083); details: primary human HUVEC with PBMC; actives raise or lower the signal
Outline: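 Bidirectional fit versus DMSO of ELISA-measured M-CSF in co-cultured human umbilical vein endothelial cells and PBMC, sampled 24 h after dosing.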

[2] = read-out: Tissue Factor, F3 (gene 2152); test: BSK_LPS_TissueFactor: BioMAP Diversity Plus: LPS Assay for Tissue Factor Biomarker Activity (AID 2283084); details: primary human HUVEC with PBMC; actives raise or lower the signal
Outline: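 Read-out: CD142 ELISA, 24 h. System: LPS-driven human endothelial/PBMC co-culture. Analysis: up- or down-signal fitted against DMSO.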

[3] = read-out: Tumor necrosis factor (Homo sapiens) (UniProt P01375); test: BSK_LPS_TNFa: BioMAP Diversity Plus: LPS Assay for Tumour Necrosis Factor alpha (TNFa) Biomarker Activity (AID 2283085); details: primary human HUVEC with PBMC; actives raise or lower the signal
Outline: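 Human umbilical vein endothelial cells co-cultured with PBMC and stimulated with LPS. TNFa was measured by ELISA 24 h after chemical dosing, fitted bidirectionally relative to DMSO.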

[4] = read-out: Vascular cell adhesion molecule 1 (VCAM1), VCAM1 (gene 7412); test: BSK_LPS_VCAM1: BioMAP Diversity Plus: LPS Assay for Vascular cell adhesion molecule 1 (VCAM1) Biomarker Activity (AID 2283086); details: primary human HUVEC with PBMC; actives raise or lower the signal
Outline: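 Human umbilical vein endothelial cells co-cultured with PBMC and stimulated with LPS; VCAM-1 measured by ELISA 24 h after dosing. Bidirectional curve fitting against DMSO baseline; cytotoxicity tracked in parallel by SRB total-protein staining.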

[5] = read-out: CD38, CD38 (gene 952); test: BSK_SAg_CD38: BioMAP Diversity Plus: SAg Assay for CD38 Biomarker Activity (AID 2283087); details: primary human HUVEC with PBMC; actives raise or lower the signal
Outline: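 Human HUVEC plus PBMC co-culture stimulated with superantigen; CD38 measured by ELISA 24 h after chemical dosing. Fluorescence read-out, bidirectional fit against DMSO; cytotoxicity tracked in parallel by SRB and Alamar Blue.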

[6] = read-out: CD40, CD40 (gene 958); test: BSK_SAg_CD40: BioMAP Diversity Plus: SAg Assay for CD40 Biomarker Activity (AID 2283088); details: primary human HUVEC with PBMC; actives raise or lower the signal
Outline: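 Endpoint derived by fitting increases or decreases versus DMSO controls. CD40 is detected by fluorescence ELISA in a human vascular co-culture of endothelium and PBMC at 24 h.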

[7] = read-out: CD69, CD69 (gene 969); test: BSK_SAg_CD69: BioMAP Diversity Plus: SAg Assay for CD69 Biomarker Activity (AID 2283089); details: primary human HUVEC with PBMC; actives raise or lower the signal;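 as to AC50: cell surface CD69 protein quantified by ELISA with fluorescence detection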
Outline: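 Values derive from bidirectional fitting relative to DMSO vehicle. Cells: umbilical vein endothelium plus peripheral blood mononuclear cells, treated 24 h before fluorescent ELISA for CD69.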

[8] = read-out: Monocyte Chemoattractant Protein-1 (MCP1), CCL2 (gene 6347); test: BSK_SAg_MCP1: BioMAP Diversity Plus: SAg Assay for Monocyte Chemoattractant Protein-1 (MCP1) Biomarker Activity (AID 2283090); details: primary human HUVEC with PBMC; actives raise or lower the signal
Outline: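 MCP-1 levels in the endothelial–PBMC SAg co-culture were quantified by ELISA at 24 h post-dosing; both increases and decreases versus DMSO scored. Cytotoxicity monitored by SRB total protein in parallel cultures.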

[9] = read-out: Monokine induced gamma interferon (MIG), CXCL9 (gene 4283); test: BSK_SAg_MIG: BioMAP Diversity Plus: SAg Assay for Monokine induced gamma interferon (MIG) Biomarker Activity (AID 2283092); details: primary human HUVEC with PBMC; actives raise or lower the signal
Outline: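 Values reflect bidirectional fitting of ELISA-measured MIG against DMSO vehicle, taken 24 h after dosing of a co-culture of human umbilical vein endothelial cells and peripheral blood mononuclear cells.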

[10] = BSK_SAg_PBMCCytotoxicity: PBMC Cytotoxicity Assessment in the BioMAP Diversity Plus: SAg Assay (AID 2283093); details: primary human HUVEC with PBMC;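 also: PBMC viability measured as Alamar Blue reduction fluorescence at 546/580 nm; fitted both ways against DMSO so a hit may be loss or gain of signal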;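 as to AC50: PBMC superantigen activated with SEB plus TSST-1 one hour after compound addition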
Outline: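 Compound added to 75,000 PBMC/well for 1 h; SEB and TSST-1 then added at 20 ng/mL final each; 90 h incubation; Alamar Blue 6 h; read 546/580 nm ex/em. Activity fitted bidirectionally relative to DMSO baseline.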

[11] = read-out: Interleukin-8 (IL8), CXCL8 (gene 3576); test: BSK_SAg_IL8: BioMAP Diversity Plus: SAg Assay for Interleukin-8 (IL8) Biomarker Activity (AID 2283094); details: primary human HUVEC with PBMC; actives raise or lower the signal
Outline: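 Human umbilical vein endothelial cells co-cultured with PBMC, stimulated with superantigen; IL-8 measured by ELISA 24 h after chemical dosing. Bidirectional fitting versus DMSO; SRB staining in parallel cultures tracks cytotoxicity.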

[12] = BSK_SAg_Proliferation: Cell Proliferation Assessment in the BioMAP Diversity Plus: SAg Assay (AID 2283095); details: primary human HUVEC with PBMC
Outline: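 Human umbilical vein endothelial cells co-cultured with PBMC; sulforhodamine B total-protein staining (0.1% SRB after 10% TCA fixation, absorbance 560 nm) at 96 h in sub-confluent culture. Fitted bidirectionally against DMSO.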

[13] = BSK_SAg_SRB: Viability Assessment in the BioMAP Diversity Plus: SAg Assay (AID 2283096); details: primary human HUVEC with PBMC;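 also: cells read one day after compound addition; hits may be either gain or loss of signal compared with DMSO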
Outline: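 Total protein by sulforhodamine B staining, 24 h after dosing, in HUVEC–PBMC co-culture; DMSO-referenced bidirectional fitting.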

[14] = biological target: human CYP19A1, CYP19A1 (gene 1588) (UniProt P11511); test: NVS_ADME_hCYP19A1: NovaScreen (NVS) CYP450-related Enzyme Activity (ADME) Assay for human CYP19A1 (AID 2283098; active = hit-call score of the fitted dose curve at least 0.9, where 1 is the maximum;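 as to AC50: potency for inhibitors seen as loss of fluorescent enzyme signal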)
Outline: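 Biochem, cell-free; recombinant enzyme + specific substrate; fluorescence intensity at 0.5 h post-dose; 10 uM duplicate primary, conc. series for actives; acetonitrile = negative control/baseline; positive and negative controls on every plate.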

[15] = read-out: E-selectin (Homo sapiens) (UniProt P16581); test: BSK_SAg_Eselectin: BioMAP Diversity Plus: SAg Assay for Eselectin Biomarker Activity (AID 2283091); details: primary human HUVEC with PBMC; actives raise or lower the signal
Outline: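 Endpoint values derive from bidirectional fitting relative to DMSO, using ELISA-measured E-selectin in a human vascular co-culture (umbilical vein endothelium plus PBMC) sampled 24 h after dosing.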

[16] = biological target: human CYP2B6, CYP2B6 (gene 1555) (UniProt P20813); test: NVS_ADME_hCYP2B6: NovaScreen (NVS) CYP450-related Enzyme Activity (ADME) Assay for human CYP2B6 (AID 2283101; active = hit-call score of the fitted dose curve at least 0.9, where 1 is the maximum)
Outline: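 Compounds were first screened in duplicate at 10 uM against recombinant enzyme, with the fluorescent product measured after 1 hour. Active compounds were retested over a concentration series. Loss of fluorescence versus acetonitrile control was scored as reduced enzyme activity.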

[17] = biological target: human CYP1A2, CYP1A2 (gene 1544) (UniProt P05177); test: NVS_ADME_hCYP1A2: NovaScreen (NVS) CYP450-related Enzyme Activity (ADME) Assay for human CYP1A2 (AID 2283102; active = hit-call score of the fitted dose curve at least 0.9, where 1 is the maximum;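 also: fluorescence from turnover of a fluorogenic substrate by recombinant insect-cell CYP1A2; potency for inhibition since loss of fluorescence marks reduced CYP1A2 activity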)
Outline: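 Inhibition scored as decrease in fluorescent product versus acetonitrile negative control. Enzyme: insect-cell recombinant human CYP1A2, substrate-specific, cell-free. Reading at 0.5 h; 10 uM duplicate initial screen with positive and negative controls on every plate.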

Measured: AC50

human CYP2B6, CYP2B6 (gene 1555), sequence (P20813 whole entry, looked up): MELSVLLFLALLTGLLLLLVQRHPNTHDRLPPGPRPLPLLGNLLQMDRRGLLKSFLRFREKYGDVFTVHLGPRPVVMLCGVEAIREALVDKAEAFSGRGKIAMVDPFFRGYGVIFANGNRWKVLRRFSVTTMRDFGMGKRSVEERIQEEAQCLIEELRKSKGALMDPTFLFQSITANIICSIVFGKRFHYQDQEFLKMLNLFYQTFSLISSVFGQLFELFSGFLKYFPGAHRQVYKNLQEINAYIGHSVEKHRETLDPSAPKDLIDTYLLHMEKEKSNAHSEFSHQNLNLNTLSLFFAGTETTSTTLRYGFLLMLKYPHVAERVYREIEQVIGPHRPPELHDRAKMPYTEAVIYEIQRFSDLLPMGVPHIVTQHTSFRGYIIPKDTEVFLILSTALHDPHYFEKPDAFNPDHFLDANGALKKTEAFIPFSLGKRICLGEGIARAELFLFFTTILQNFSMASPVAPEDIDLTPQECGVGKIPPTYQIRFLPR
human CYP19A1, CYP19A1 (gene 1588), sequence (P11511 whole entry, looked up): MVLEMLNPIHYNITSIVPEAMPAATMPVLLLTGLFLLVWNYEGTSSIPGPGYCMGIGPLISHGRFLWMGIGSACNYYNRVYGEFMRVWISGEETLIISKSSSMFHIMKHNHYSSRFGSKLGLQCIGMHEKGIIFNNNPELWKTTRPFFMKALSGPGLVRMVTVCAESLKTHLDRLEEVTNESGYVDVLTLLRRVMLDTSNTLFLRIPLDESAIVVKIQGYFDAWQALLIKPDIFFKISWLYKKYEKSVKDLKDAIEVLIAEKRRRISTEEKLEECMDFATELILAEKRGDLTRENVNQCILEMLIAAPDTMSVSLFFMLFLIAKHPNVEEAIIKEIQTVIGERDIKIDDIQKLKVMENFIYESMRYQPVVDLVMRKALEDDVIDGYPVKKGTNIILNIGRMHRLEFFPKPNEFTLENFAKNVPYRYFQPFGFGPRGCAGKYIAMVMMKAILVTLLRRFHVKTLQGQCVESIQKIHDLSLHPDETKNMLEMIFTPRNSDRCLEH
Tumor necrosis factor (Homo sapiens), sequence (P01375 whole entry, looked up): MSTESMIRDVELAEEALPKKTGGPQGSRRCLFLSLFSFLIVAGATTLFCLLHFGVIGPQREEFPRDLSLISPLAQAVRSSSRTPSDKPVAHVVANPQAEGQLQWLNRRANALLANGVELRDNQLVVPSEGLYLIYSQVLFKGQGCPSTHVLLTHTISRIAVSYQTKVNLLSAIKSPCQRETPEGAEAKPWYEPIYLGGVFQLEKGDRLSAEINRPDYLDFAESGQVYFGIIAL
E-selectin (Homo sapiens), sequence (P16581 whole entry, looked up): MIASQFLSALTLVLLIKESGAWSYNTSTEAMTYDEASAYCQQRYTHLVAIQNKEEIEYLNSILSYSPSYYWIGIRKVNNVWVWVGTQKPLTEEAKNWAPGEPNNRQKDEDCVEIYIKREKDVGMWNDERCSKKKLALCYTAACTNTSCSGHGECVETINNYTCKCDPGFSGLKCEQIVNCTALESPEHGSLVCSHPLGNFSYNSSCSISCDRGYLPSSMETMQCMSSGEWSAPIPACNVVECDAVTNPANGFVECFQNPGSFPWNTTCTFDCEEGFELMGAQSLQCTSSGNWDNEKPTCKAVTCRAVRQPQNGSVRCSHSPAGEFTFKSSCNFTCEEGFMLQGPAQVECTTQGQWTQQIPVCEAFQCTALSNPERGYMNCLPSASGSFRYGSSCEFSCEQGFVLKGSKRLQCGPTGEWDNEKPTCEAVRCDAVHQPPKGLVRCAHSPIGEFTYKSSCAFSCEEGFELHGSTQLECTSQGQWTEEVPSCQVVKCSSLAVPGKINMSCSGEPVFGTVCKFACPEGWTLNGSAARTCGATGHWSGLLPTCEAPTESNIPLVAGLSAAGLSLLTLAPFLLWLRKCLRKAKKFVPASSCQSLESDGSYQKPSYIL
human CYP1A2, CYP1A2 (gene 1544), sequence (P05177 whole entry, looked up): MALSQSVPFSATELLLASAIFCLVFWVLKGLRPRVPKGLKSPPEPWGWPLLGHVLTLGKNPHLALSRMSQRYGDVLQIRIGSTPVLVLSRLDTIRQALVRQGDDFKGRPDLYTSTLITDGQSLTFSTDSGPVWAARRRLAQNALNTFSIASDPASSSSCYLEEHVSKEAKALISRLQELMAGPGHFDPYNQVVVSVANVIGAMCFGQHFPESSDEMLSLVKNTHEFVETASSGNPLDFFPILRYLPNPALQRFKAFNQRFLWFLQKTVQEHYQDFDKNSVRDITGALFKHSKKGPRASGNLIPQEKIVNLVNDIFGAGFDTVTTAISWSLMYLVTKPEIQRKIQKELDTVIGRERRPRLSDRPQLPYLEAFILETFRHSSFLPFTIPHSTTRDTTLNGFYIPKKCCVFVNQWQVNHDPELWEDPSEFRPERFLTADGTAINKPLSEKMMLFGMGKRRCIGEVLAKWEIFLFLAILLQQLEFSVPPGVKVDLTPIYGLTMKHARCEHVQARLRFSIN

CCSC(=O)N(CC)C1CCCCC1
not listed: [14] | [15] | [16] | [17]
inactive: all other assays above

CCCN(CCC)N=O
not listed: [12] | [15] | [16] | [17]
inactive: all other assays above

O=C(O)C(F)(F)C(F)(F)C(F)(F)C(F)(F)C(F)(F)C(F)(F)C(F)(F)C(F)(F)C(F)(F)F
inactive: [1] | [3]
active: [1] 58.7 µM and 52.5 µM | [3] 54.1 µM and 43.6 µM | [4] 31.2 µM and 56.6 µM and 55.5 µM | [5] 30.4 µM and 53 µM and 51.9 µM | [6] 32.3 µM and 51.6 µM and 44.6 µM | [7] 29.2 µM and 46.9 µM and 46.4 µM | [8] 30.6 µM and 50.1 µM and 49.7 µM | [9] 33.7 µM and 54.9 µM and 53.5 µM | [10] 29.8 µM and 47.3 µM and 51 µM | [11] 36.3 µM and 49.4 µM and 41.4 µM | [13] 32 µM and 53.5 µM and 54.4 µM

CC(C)C(=O)OCC(C)(C)C(OC(=O)C(C)C)C(C)C (centres undefined)
active: [14] 11.6 µM
not listed: [12] | [15] | [16] | [17]
inactive: all other assays above

ClC1=C(Cl)[C@]2(Cl)[C@@H]3[C@H]4C[C@H]([C@@H]5O[C@H]45)[C@@H]3[C@@]1(Cl)C2(Cl)Cl
active: [3] 4.16 µM | [6] 8.47 µM | [15] 5.87 µM | [10] 5.53 µM | [13] 8.56 µM | [16] 4.45 µM
not listed: [4] | [12] | [14] | [17]
inactive: all other assays above

CC(C)(c1ccccc1)c1ccc(O)cc1
active: [1] 33.6 µM | [2] 32.2 µM | [3] 31.5 µM | [4] 33.4 µM | [5] 31.2 µM | [6] 31.1 µM | [7] 37.9 µM | [8] 36.1 µM | [15] 33.5 µM | [9] 38.7 µM | [10] 31.5 µM | [11] 30.9 µM | [13] 30.4 µM | [16] 7.47 µM

O=S(=O)(O)C(F)(F)C(F)(F)C(F)(F)C(F)(F)C(F)(F)C(F)(F)F
active: [17] 9.34 µM
not listed: [12] | [15] | [16]
inactive: all other assays above

NS(=O)(=O)C(F)(F)C(F)(F)C(F)(F)C(F)(F)C(F)(F)C(F)(F)C(F)(F)C(F)(F)F
active: [1] 30.9 µM and 54.9 µM and 51.8 µM | [3] 28.6 µM and 49.6 µM and 49.3 µM | [4] 53.8 µM and 46.6 µM | [5] 27.8 µM and 43.8 µM and 42.4 µM | [6] 27.7 µM and 46.1 µM and 45.8 µM | [7] 27.4 µM and 40.8 µM and 43.4 µM | [8] 31.2 µM and 54.2 µM and 54.5 µM | [9] 34.6 µM and 51.3 µM and 56.3 µM | [10] 33.6 µM and 48 µM and 55.1 µM | [11] 31.8 µM and 43.3 µM and 44.3 µM | [13] 27.6 µM and 47.4 µM and 44.9 µM
inactive: [4]

c1ccc(-c2ccccc2)cc1
not listed: [12] | [14] | [16] | [17]
inactive: all other assays above

Oc1ccc(C(c2ccc(O)cc2)(C(F)(F)F)C(F)(F)F)cc1
active: [1] 20.1 µM | [2] 37.9 µM | [3] 21.5 µM | [4] 23.9 µM | [5] 20.6 µM | [6] 18.3 µM | [7] 26.6 µM | [8] 26.5 µM | [15] 19.8 µM | [9] 32.4 µM | [10] 20.7 µM | [11] 18.1 µM | [13] 22.6 µM | [14] 7.19 µM | [16] 4.71 µM

CCNc1nc(NC(C)C)nc(SC)n1
active: [3] 5.99 µM | [5] 14.9 µM | [17] 4.92 µM
not listed: [12] | [14] | [15] | [16]
inactive: all other assays above

Cc1cccc(C)c1N
not listed: [12] | [14] | [15] | [16] | [17]
inactive: all other assays above

O=C(O)C(F)(F)C(F)(F)C(F)(F)C(F)(F)C(F)(F)C(F)(F)C(F)(F)C(F)(F)F
inactive: [1] | [3] | [4] | [5] | [6] | [7] | [8] | [15] | [9] | [10] | [11] | [13]
active: [4] 51.5 µM and 54.3 µM | [5] 49.6 µM and 47 µM | [6] 30 µM | [7] 42.7 µM and 43.5 µM | [8] 47.6 µM | [11] 44.1 µM and 55.1 µM | [13] 51 µM and 55 µM

CCC(=O)O[C@H]1CC[C@H]2[C@@H]3CCC4=CC(=O)CC[C@]4(C)[C@H]3CC[C@]12C
active: [1] 26 µM | [2] 30.8 µM | [3] 32.1 µM | [4] 30.5 µM | [5] 36 µM | [6] 31.9 µM | [7] 31.1 µM | [8] 30.1 µM | [9] 35.7 µM | [10] 37.9 µM | [11] 29.8 µM | [13] 29.4 µM

Reference: PubChem BioAssay (EPA / NIEHS)
